The results in this text go back to article PMC10726135, “HNF4α isoforms regulate the circadian balance between carbohydrate and lipid metabolism in the liver”.

The full ranking holds about 18,000 sequences; the median of “log2 normalized intensity” is about 0.36, and the highest 2% start at about 7.3. Shown is part of a subset that was picked to be rich in the highest values.

In the assay the target is T1, HNF4alpha8 (COS-7 nuclear extract) (Homo sapiens, UniProt P41235-5 1-452).
T1 sequence: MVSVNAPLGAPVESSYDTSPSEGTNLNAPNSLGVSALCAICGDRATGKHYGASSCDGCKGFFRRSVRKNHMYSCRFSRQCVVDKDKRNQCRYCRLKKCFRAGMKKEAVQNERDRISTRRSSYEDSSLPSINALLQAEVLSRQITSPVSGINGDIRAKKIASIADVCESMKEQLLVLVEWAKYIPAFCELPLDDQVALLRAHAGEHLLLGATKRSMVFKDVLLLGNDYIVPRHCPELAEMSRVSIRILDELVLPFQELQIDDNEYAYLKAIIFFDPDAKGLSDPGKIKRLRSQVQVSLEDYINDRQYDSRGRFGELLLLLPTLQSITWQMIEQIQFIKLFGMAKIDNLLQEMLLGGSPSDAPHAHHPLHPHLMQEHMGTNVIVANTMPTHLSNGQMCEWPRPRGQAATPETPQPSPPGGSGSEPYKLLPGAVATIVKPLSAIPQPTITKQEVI
Description: protein-binding microarray; COS-7 nuclear extract on double-stranded Agilent 4x180k PBM; binding buffer, salt, pH and temperature not given in the material; high values mean tight binding. To be noted: chain copies: 2; label: 3' end of strand 1 on the slide; dsDNA, one strand shown. The essentials:
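A custom Agilent SurePrint G3 4x180k array, spotted in quadruplicate with ~44,000 test sequences as ~60-nt oligonucleotides made double-stranded, was incubated with nuclear extracts. The extracts came from COS-7 cells transiently transfected by CaPO4 with a human HNF4α isoform expression vector. Bound HNF4α was imaged on an Agilent G2565CA scanner at 2-µm resolution, and the binding signal was taken as Agilent software's background-corrected, normalized gProcessedSignal.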
In the case of “TACTGAAAATGACCTTTGTTCCCTGCACTTGCCTAGGGAGATTAGAGTATCGGTCGA”, the binding signal was 7.89 log2 normalized intensity.
Regarding “ATTATCTGCTTTTATGACCTTTGACTGCAGGCCTAGGGAGATTAGAGTATCGGTCGA”, the binding signal stood at 7.32 log2 normalized intensity.
For the sequence “AGGTCGCAAGCACTGGCTCTGGGGTCAAAGGCCTAGGGAGATTAGAGTATCGGTCGA”, the binding signal came to 4.08 log2 normalized intensity.
“GCCTGCCCCTCTGACCTCTCCTCCTACCTTGCCTAGGGAGATTAGAGTATCGGTCGA”: the binding signal was found to be 3.39 log2 normalized intensity.
With “CTGAGAAGATGAAAGACGAAAGGGACTTTGGCCTAGGGAGATTAGAGTATCGGTCGA”, the binding signal came out at 2.82 log2 normalized intensity.
With “CTTTAGCACCTTCATCCAAAGATGACCTTTGCCTAGGGAGATTAGAGTATCGGTCGA”, the binding signal turned out to be 8.24 log2 normalized intensity.
With “TGATTATTTGTGAAGGCATTATTGGTGAAAGCCTAGGGAGATTAGAGTATCGGTCGA”, the binding signal was 0.974 log2 normalized intensity.
As to “CTTTAACGACCTTTGGACTTGAATTATCCTGCCTAGGGAGATTAGAGTATCGGTCGA”, the binding signal was determined as 8.83 log2 normalized intensity.
As for “GGGTCATGCTGGTCTCCTTGCCCCACCCCCGCCTAGGGAGATTAGAGTATCGGTCGA”, the binding signal was determined as 5.73 log2 normalized intensity.
For the sequence “GGGTCAGTTTATCTAAGATTCCCCCTACCCGCCTAGGGAGATTAGAGTATCGGTCGA”, the binding signal amounted to 4 log2 normalized intensity.
Turning to “ATTCATTCCCTAAGATTCTGGTCAAAGGTCGCCTAGGGAGATTAGAGTATCGGTCGA”, the binding signal is 7.83 log2 normalized intensity.
As for “TCTGCTGTACATATTTGCCAAGTGATAAGGGCCTAGGGAGATTAGAGTATCGGTCGA”, the binding signal stood at 1.01 log2 normalized intensity.
In the case of “TCTTCCTTTCTATCAGCTCTCCGTGGACTTGCCTAGGGAGATTAGAGTATCGGTCGA”, the binding signal was determined as 3.52 log2 normalized intensity.
In the case of “CCTTTGACCTTCGGCTTCCCCAGAGAAAGAGCCTAGGGAGATTAGAGTATCGGTCGA”, the binding signal came out at 3.38 log2 normalized intensity.
Take “CCAGTTCTTTTGACCTTTGCCTCATTCTTAGCCTAGGGAGATTAGAGTATCGGTCGA”: the binding signal is 7.02 log2 normalized intensity.
“CTGATGCCCTTTGGATTTAGGCAGTTTTTGGCCTAGGGAGATTAGAGTATCGGTCGA”: the binding signal is 2.92 log2 normalized intensity.
On to “ACCATTAACCCTACAGTCCTGCCACATCCCGCCTAGGGAGATTAGAGTATCGGTCGA”, for which the binding signal is -0.385 log2 normalized intensity.
Take “CACTATCACCAGGATGGGCCATGACCTTTAGCCTAGGGAGATTAGAGTATCGGTCGA”: the binding signal was 4.97 log2 normalized intensity.
“TCCTCTATCTTCAAAGCCAGCAACGGTGAGGCCTAGGGAGATTAGAGTATCGGTCGA”: the binding signal was found to be 0.0395 log2 normalized intensity.
Take “AGTCCAAAGGTCTGAGAACCAAGAGAGCCAGCCTAGGGAGATTAGAGTATCGGTCGA”: the binding signal was 1.62 log2 normalized intensity.
For “AGCCTCTCACAGTAGCCCAGGTCCTTTGGTGCCTAGGGAGATTAGAGTATCGGTCGA”, the binding signal was found to be 0.598 log2 normalized intensity.
For “CCTTGCCACCCACACTGCAGCAAAACTTTAGCCTAGGGAGATTAGAGTATCGGTCGA” the value was -0.731 log2 normalized intensity; for “GGGCAAATCTGAGGTCAAAGCTGTCAGAGAGCCTAGGGAGATTAGAGTATCGGTCGA”, -0.316 log2 normalized intensity; for “TTGACCTTTGGCCAAGGGCAGTGTTTGCCCGCCTAGGGAGATTAGAGTATCGGTCGA”, 6.36 log2 normalized intensity.
